Reference: PubChem BioAssay
Results filed as inconclusive are left out. Calls of active or inactive are those of the source.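 The calls were made as follows, unless noted: active = normalized viability below 100% at a tested concentration; inactive = the rest.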

Tests used:
[1] = growth inhibition of DIPG glioma cells, dose response, cell-based, JHH-DIPG-1, MIPE4.0, CellTiter-Glo, qHTS (AID 1347062; cut-off not given, nearly all actives have AC50 up to about 27 µM;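 as to AC50: cells exposed to compound for two days before readout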); details: JHH-DIPG-1 viability, CellTiter-Glo ATP luminescence
[2] = growth inhibition of DIPG glioma cells, dose response, cell-based, SU-DIPG-IV, MIPE4.0, CellTiter-Glo, qHTS (AID 1347063; cut-off not given, nearly all actives have AC50 up to about 30 µM;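 also: compound exposure lasted 48 hours before the viability readout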); details: SU-DIPG-IV viability, CellTiter-Glo ATP luminescence
[3] = growth inhibition of DIPG glioma cells, dose response, cell-based, SU-DIPG-XIII, MIPE5.0, CellTiter-Glo, qHTS (AID 1347064; cut-off not given, nearly all actives have AC50 up to about 23 µM;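 also: cells exposed to compound for 48 hours before the viability read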); details: SU-DIPG-XIII viability, CellTiter-Glo ATP luminescence
[4] = SU-DIPG-VI glioma cell viability, MIPE4.0 library, CellTiter-Glo luminescence, qHTS (AID 1347066; cut-off not given, nearly all actives have AC50 up to about 30 µM;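 also: cells exposed to compound for 48 hours before readout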); details: CellTiter-Glo ATP luminescence
[5] = SU-DIPG-XXV glioma cell viability, MIPE5.0 library, qHTS (AID 1347068; cut-off not given, nearly all actives have IC50 up to about 30 µM;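 as to IC50: cells exposed to compound for 48 hours before viability readout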)
[6] = sensitizers of A549 cells to miR-34 induction, primary screen, imaging, A549 dox-inducible miR-34, nuclei and caspase counts (AID 1347080;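 active = compounds whose cell count with miR-34 switched on is under 0.7 times the count with it off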); details: A549 miR-34 inducible, Hoechst nuclei count, 48 h
[7] = modifiers of HSF1 nuclear foci, imaging, Selleck Cancer Library (AID 1347162; in the data active = plate-normalised HSF1 focus index below about 0.46); details: human cells, at 10 µM; SSMD: measured here: HSF1 foci SSMD mean; cell count: measured here: cell number; plate-normalised HSF1 focus index: stronger effect = lower value
[8] = survival rescue of mitochondrial mutant cells in low glucose, primary screen, MELAS cybrids, Rieske KO mouse fibroblasts, CellTiter-Glo (AID 1508586;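 active = mean z-score across replicates of 1.96 or higher in either the MELAS or the Rieske mutant cell line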;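 also: z relative to plate mean and SD of compound and empty wells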)
[9] = ovarian cancer cell viability with rucaparib, profiling panel, oncology-focused library, rucaparib conditional (AID 1508598); details: patient-derived ovarian cancer cells, CellTiter-Glo viability, 144 h, stronger effect = lower value
[10] = viability loss in pontine glioma line – cell-based, SU-DIPG-XXV, MIPE5.0, CellTiter-Glo, qHTS, dose response (AID 1347065; cut-off not given, nearly all actives have AC50 up to about 26 µM;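 also: cells exposed to compound for 48 hours before ATP readout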); details: CellTiter-Glo ATP luminescence
[11] = JHH-DIPG-1 glioma cell viability, MIPE5.0 library, CellTiter-Glo luminescence, qHTS (AID 1347067; cut-off not given, nearly all actives have AC50 up to about 26 µM;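 also: cells exposed to compound for 48 hours before readout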); details: JHH-DIPG-1 glioma viability, CellTiter-Glo ATP luminescence
[12] = growth inhibition of DIPG glioma cells, dose response, cell-based, SU-DIPG-XIII, MIPE4.0, CellTiter-Glo, qHTS (AID 1347061; cut-off not given, nearly all actives have AC50 up to about 37 µM;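 also: cells exposed to compound for 48 hours before readout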); details: SU-DIPG-XIII viability, CellTiter-Glo ATP luminescence
[13] = stronger effect = lower value, cell number ratio, induced over uninduced
[14] = measured here: relative caspase fold change +Dox/-Dox
[15] = measured here: total cells with miR-34 induction, stronger effect = lower value
[16] = measured here: total cells without miR-34 induction
[17] = MELAS cybrid survival, CellTiter-Glo 48 h, stronger effect = higher value
[18] = Rieske KO mouse fibroblast survival, CellTiter-Glo 72 h

Nc1nccc(Oc2ccc(NC(=O)c3c[nH]cc(-c4ccc(F)cc4)c3=O)cc2F)c1Cl
7240: cell count [7]
-0.396: SSMD [7]
0.882: fold change [6, 14]
active: AC50 [1] 18.7 µM | AC50 [2] 16.6 µM | AC50 [3] 14.8 µM | AC50 [4] 26.4 µM | IC50 [5] 23.5 µM | viability ([9]; at 0.0195 µM, OCI-P5x cells, with rucaparib 20 µM, 100% = cells with rucaparib alone) 98.3% | viability ([9]; at 0.0781 µM, OCI-P5x cells, without rucaparib) 98.3% | viability ([9]; at 0.313 µM, OCI-P5x cells, without rucaparib) 99.4% | viability ([9]; at 1.25 µM, OCI-P5x cells, with rucaparib 20 µM, 100% = cells with rucaparib alone) 99.9% | viability ([9]; at 5 µM, OCI-P5x cells, with rucaparib 20 µM, 100% = cells with rucaparib alone) 59% | viability ([9]; at 5 µM, OCI-P5x cells, without rucaparib) 89.1%
inactive: fold change [6, 13] 0.93 | plate-normalised HSF1 focus index [7] 0.991 | z-score [8, 17] -0.165 | viability ([9]; at 0.000305 µM, OCI-C5x cells, with rucaparib 10 µM, 100% = cells with rucaparib alone) 110% | viability ([9]; at 0.000305 µM, OCI-C5x cells, without rucaparib) 130% | viability ([9]; at 0.000305 µM, OCI-P5x cells, with rucaparib 20 µM, 100% = cells with rucaparib alone) 100% | viability ([9]; at 0.000305 µM, OCI-P5x cells, without rucaparib) 117% | viability ([9]; at 0.00122 µM, OCI-C5x cells, with rucaparib 10 µM, 100% = cells with rucaparib alone) 108% | viability ([9]; at 0.00122 µM, OCI-C5x cells, without rucaparib) 127% | viability ([9]; at 0.00122 µM, OCI-P5x cells, with rucaparib 20 µM, 100% = cells with rucaparib alone) 101% | viability ([9]; at 0.00122 µM, OCI-P5x cells, without rucaparib) 114% | viability ([9]; at 0.00488 µM, OCI-C5x cells, with rucaparib 10 µM, 100% = cells with rucaparib alone) 118% | viability ([9]; at 0.00488 µM, OCI-C5x cells, without rucaparib) 134% | viability ([9]; at 0.00488 µM, OCI-P5x cells, with rucaparib 20 µM, 100% = cells with rucaparib alone) 106% | viability ([9]; at 0.00488 µM, OCI-P5x cells, without rucaparib) 111% | viability ([9]; at 0.0195 µM, OCI-C5x cells, with rucaparib 10 µM, 100% = cells with rucaparib alone) 117% | viability ([9]; at 0.0195 µM, OCI-C5x cells, without rucaparib) 140% | viability ([9]; at 0.0195 µM, OCI-P5x cells, without rucaparib) 107% | viability ([9]; at 0.0781 µM, OCI-C5x cells, with rucaparib 10 µM, 100% = cells with rucaparib alone) 104% | viability ([9]; at 0.0781 µM, OCI-C5x cells, without rucaparib) 122% | viability ([9]; at 0.0781 µM, OCI-P5x cells, with rucaparib 20 µM, 100% = cells with rucaparib alone) 106% | viability ([9]; at 0.313 µM, OCI-C5x cells, with rucaparib 10 µM, 100% = cells with rucaparib alone) 133% | viability ([9]; at 0.313 µM, OCI-C5x cells, without rucaparib) 122% | viability ([9]; at 0.313 µM, OCI-P5x cells, with rucaparib 20 µM, 100% = cells with rucaparib alone) 102% | viability ([9]; at 1.25 µM, OCI-C5x cells, with rucaparib 10 µM, 100% = cells with rucaparib alone) 132% | viability ([9]; at 1.25 µM, OCI-C5x cells, without rucaparib) 123% | viability ([9]; at 1.25 µM, OCI-P5x cells, without rucaparib) 101% | viability ([9]; at 5 µM, OCI-C5x cells, with rucaparib 10 µM, 100% = cells with rucaparib alone) 149% | viability ([9]; at 5 µM, OCI-C5x cells, without rucaparib) 139%
7750: cell count [6, 15]
0.168: z-score [8, 18]
8330: cell count [6, 16]

CC(C)(N)c1ccc(-c2nc3ccccc3nc2-c2ccccc2)cc1
active: AC50 [1] 23.5 µM | AC50 [2] 26.4 µM | AC50 [10] 23.5 µM

CCCNC(=O)Nc1ccc(Oc2ncnc3cc(OC)c(OC)cc23)cc1Cl
active: AC50 [3] 20.9 µM | AC50 [11] 26.3 µM
8010: cell count [6, 16]
0.73: fold change [6, 14]
7400: cell count [6, 15]
0.0458: z-score [8, 18]
inactive: outcome [1] | outcome [2] | outcome [4] | outcome [5] | fold change [6, 13] 0.924 | z-score [8, 17] 0.782

Cc1cccc2c1CC[C@H](CN1CCC(c3c(Cl)cccc3Cl)CC1)C[C@@H]2O
inactive: outcome [12] | outcome [4]

Nc1cccc(S(=O)(=O)N2CCCN(S(=O)(=O)c3ccc4c(c3)OCCO4)CC2)c1
inactive: outcome [12] | outcome [4] | outcome [5]

CNC1CCC(N(Cc2cccc(-c3ccncc3)c2)C(=O)c2sc3ccccc3c2Cl)CC1 (configuration not stated)
active: AC50 [1] 14.8 µM | AC50 [2] 16.6 µM | AC50 [10] 11.8 µM | AC50 [4] 18.7 µM | AC50 [11] 20.9 µM | IC50 [5] 9.34 µM
